These sequences were tested against NCAPG2 (assay: pooled miR-30 sensor sort-seq; sequence = guide strand). Details: shRNA.
TTCCATATTGTCTTCACCCTGG was tested, and the sensor-assay potency score (higher = more potent) was -0.0247. In the case of TTGTCGTGGAGACTGTATCTGA, the sensor-assay potency score (higher = more potent) is reported as -0.323. Sequence TAGAACTCTGTAGTTTTCGTTC has a sensor-assay potency score (higher = more potent) of -0.463. TATAATAACACATTCCAGTAGG was tested, and the sensor-assay potency score (higher = more potent) was -0.388. TTGCAAAAACTCTCCAACCAGC gave a sensor-assay potency score (higher = more potent) of -0.983. Sequence TTCTGAGCAGAACTTGTGCTGA has a sensor-assay potency score (higher = more potent) of -0.264. Sequence TTTACCTGCATTAATAACCAGG has a sensor-assay potency score (higher = more potent) of -0.888. Work on TTGATGGTGAAAGTAACTCAGA yielded a sensor-assay potency score (higher = more potent) of -1.15.

Each sequence was assayed against NCF1 in the same assay as above. Details: shRNA.
For TTTGTCTGGTTGTCCGTGGGGA, the sensor-assay potency score (higher = more potent) was 0.0821. TTGGTGCTCTCGCTGCAGCGGT showed a sensor-assay potency score (higher = more potent) of -1.07. With TTCCGCTTGGTGCTCTCGCTGC the sensor-assay potency score (higher = more potent) was -1. TTTTGCAGGTACATGGACGGGA showed a sensor-assay potency score (higher = more potent) of 0.437. Work on TAGATCTCGGTGAAGCGCCGGT yielded a sensor-assay potency score (higher = more potent) of 0.272. For TTCATCTGACAGAACCACCAAC, the sensor-assay potency score (higher = more potent) was -0.468. TCTGACAGAACCACCAACCGCT showed a sensor-assay potency score (higher = more potent) of 0.511. For TTTTTTGTCTGGTTGTCCGTGG, the sensor-assay potency score (higher = more potent) was 0.905. TGGAACTCGTAGATCTCGGTGA showed a sensor-assay potency score (higher = more potent) of 0.128. With AACATGTACACATAGTGCTGGC the sensor-assay potency score (higher = more potent) was -0.578. TAAGGTTTTATGGAACTCGTAG was tested, and the sensor-assay potency score (higher = more potent) was 0.251. With TTATGGAACTCGTAGATCTCGG the sensor-assay potency score (higher = more potent) was -0.843.

These sequences were tested against NCR3 in the same assay as above. Details: shRNA.
Work on TATTGGGTGAATGACAGTGTTC yielded a sensor-assay potency score (higher = more potent) of -1.59. Work on TCTTTCTCCACCACCAGCCGAG yielded a sensor-assay potency score (higher = more potent) of -1.09. For ACTCTGCACACGTAGATGCTGG, the sensor-assay potency score (higher = more potent) was -1.18. Sequence TAGCTGAGGATGTTCTTTCTCC has a sensor-assay potency score (higher = more potent) of -0.477. For TCCAGGTCAGACATTTGCCCTG, the sensor-assay potency score (higher = more potent) was -1.34. In the case of TTCTTTCTCCACCACCAGCCGA, the sensor-assay potency score (higher = more potent) is reported as -1.65. ATGTTCTTTCTCCACCACCAGC gave a sensor-assay potency score (higher = more potent) of -2.11. TGGAACCACCTCATCTCGGAAC showed a sensor-assay potency score (higher = more potent) of -1.16. TTCCAGGTCAGACATTTGCCCT was tested, and the sensor-assay potency score (higher = more potent) was -1.63. In the case of TCTCGGAACCACGTGACGGAGC, the sensor-assay potency score (higher = more potent) is reported as -0.976. Work on AAGCTGACAGCATAGAATCCAG yielded a sensor-assay potency score (higher = more potent) of -0.853. TTTGCCCTGGTAATAGACGGTG showed a sensor-assay potency score (higher = more potent) of -0.728.

What follows are sequences tested against NCSTN in the same assay as above. Details: shRNA.
With TACTGTACAACATAAGTGGTGT the sensor-assay potency score (higher = more potent) was 0.405. TTAAACAGGAGCAAGAAGCTTC was tested, and the sensor-assay potency score (higher = more potent) was -0.218. For TTGGAGTAAACACCAAACCCAT, the sensor-assay potency score (higher = more potent) was -1.26. Sequence TAGCATGCTCCACACATTGTAA has a sensor-assay potency score (higher = more potent) of -1.37. TCGAGCTCGAAGAAATCGCTGC was tested, and the sensor-assay potency score (higher = more potent) was 0.0428. TGAGTCAACATTCTCTAACTGC gave a sensor-assay potency score (higher = more potent) of 0.0625. TCAGCCTGAACTGTGTCGCTGA gave a sensor-assay potency score (higher = more potent) of 0.319. With AAGACAAACATGACATTGCGGG the sensor-assay potency score (higher = more potent) was -0.588.
Further: reference of the scale not given here.
